Pf Dd2 growth = blocks in vitro growth of P. falciparum Dd2 | P. falciparum Dd2 growth, SYBR Green, 72 h | Potency, µM (highest dose often 28.9 µM), without a hit: at the highest dose activity, negative = inhibition, hits mostly inhibitors | 120,000 tested, 4.3% active; active means well fitted inhibition curve with a large enough effect;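 further: plate controls were DMSO vehicle for no effect and reference drug for full effect; nearly all actives have a fitted effect of over 65% in size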
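Infected erythrocytes (Dd2, 0.3% parasitemia, 2.5% hematocrit final) are added to compound in RPMI-1640/Albumax II medium, grown 72 h at 37C in low oxygen, then lysed with saponin/Triton-X containing SYBR Green and read by fluorescence.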
Active calls of the source: *; i = inactive; [ ] = another dose, or the depositor's remark. Shown is part of a subset that was picked to be rich in hits. Potency means the concentration at half of the fitted maximal effect.

SMILES	Pf Dd2 growth
O=C(CC1C(=O)NCCN1Cc1ccc(-c2ccccc2)cc1)NCc1ccco1 (stereo unspecified)	9%
CC(=O)NCCNC(=O)[C@H]1CN2CCC1C[C@@H]2Cn1cc(CN(C)Cc2ccccc2)nn1 (stereo partly specified)	6%
O=C(NC1CCCc2c1[nH]c1ccc(F)cc21)c1cccs1 (stereo unspecified)	i
COc1ccc(OC)c(S(=O)(=O)N2CCCC2c2nncn2Cc2ccncc2)c1 (stereo unspecified)	8%
CCN1C(=O)C2(CCN(C(=O)N(C)C)CC2)c2ccccc21	42%
Cc1ccc(-c2cc(C(=O)N3CCN(S(=O)(=O)c4ccc(Br)s4)CC3)[nH]n2)cc1C	3%
COc1ccccc1Nc1c2c(nc3ccc(NC(=O)c4cccc(F)c4)cc13)CCCC2	3.2µM*
CC(=O)N1CCC(C(NC(=O)c2ccccc2)C(=O)NCc2ccco2)CC1 (stereo unspecified)	1%
CCN(Cc1ccccc1)C(=O)c1cc2c(N3CCCC3)nc(C)cn2n1	i
CC(C)(CC(=O)O)CC(=O)N[C@H]1C[C@H]2C(=O)Nc3ccc(/C=C/c4ccccc4)cc3C(=O)N2C1	26%
Cc1ccc(-c2ccc(=O)n(C(C)C(=O)Nc3ccccc3Cl)n2)cc1C (stereo unspecified)	9%
CCOC(=O)Cn1c(C2CC(=O)N(c3ccc(C)cc3)C2)nc2ccccc21 (stereo unspecified)	37%
O=C(C1CC1)N1CCN(C2CCN(Cc3ccccn3)C2=O)CC1 (stereo unspecified)	5%
CC(=O)NCC(=O)N1Cc2ccccc2CC2(CCCN2Cc2ccccc2)C1 (stereo unspecified)	-17%
Cc1cc(Cl)ccc1-c1ccc(C=O)cc1	11%[44.1 µM]
Cc1ccc(NC(=O)N2CCN(c3nnnn3-c3ccccc3)CC2)cc1F	-29%
COc1ccc(-c2nn(-c3ccccc3C)cc2CN2C[C@@H](C)O[C@@H](C)C2)cc1F	10µM*
C=CCN1CC2(CCC1=O)CCN(C(=O)[C@H](OC)c1ccccc1)CC2	-9%
COC1CCOC2(CCN(C(=O)c3ccc(F)cc3)CC2)C1 (stereo unspecified)	29%
Cc1cc(C)n(CCC(=O)N[C@@H]2CN(Cc3ccncc3)C[C@H]2CN(C)C)n1	7%
Cc1[nH]nc(CCC(=O)N2CCC3(CCC(=O)N(CC4CC4)C3)CC2)c1C	-22%
COc1cc2c(cc1OCC1CC1)NC(=O)C21CCN(c2ncc(F)cn2)CC1	i
COc1ccc(CNC(=O)NCC23CCC=C2N(C)C(=O)CC3)cc1 (stereo unspecified)	-17%
CCOC(=O)c1ccc(Nc2nc3nonc3nc2Nc2cccc(C)c2C)cc1	1.1µM*
CCC(CC)c1cc([C@H]2CN3CC[C@H]2C[C@@H]3CO)nc(-c2ccncc2)n1	7.1µM*
SMILES	Pf Dd2 growth
CC(C)CC(=O)NC1CCCc2c1[nH]c1c(Cl)cccc21 (stereo unspecified)	-22%
Cc1ccc(CCNc2ncnc3onc(-c4ccc(Cl)cc4)c23)cc1	i
Cn1ccnc1C(=O)N1CCC(N2C[C@H](O)C[C@H]2C(=O)NC2CCCCC2)CC1	-7%
N#Cc1ccc(OCC2CN(Cc3cccc(C(F)(F)F)c3)C(=O)c3c(ccnc3-c3ccc(OCC(=O)O)cc3)O2)cc1 (stereo unspecified)	i
CC(C)Oc1ccccc1CN1CCC2(CC1)CC(O)CCO2 (stereo unspecified)	5µM*
Cc1ccc(-n2ncc(C(=O)NCc3ccccn3)c2C2CCN(C(=O)OC(C)(C)C)CC2)cc1C	-3%
CN(Cc1cccnc1)C(=O)CCC1CCCN(S(=O)(=O)c2ccccc2)C1 (stereo unspecified)	-23%
CCCNC(=O)C1COC2(CCN(C(=O)c3ccc(F)cc3)CC2)N1C(=O)c1ccccc1 (stereo unspecified)	-13%
CC(=O)N1CCN(C(=O)c2cccc(-c3ccco3)c2)CC(O)C1 (stereo unspecified)	-8%
Cn1nc(-c2ccc3ccccc3c2)cc1[C@H]1CN2CC[C@H]1C[C@@H]2CNC(=O)Nc1ccccc1	i
CC1=C[C@@H](CO)[C@H](C(C)C)C[C@H]1CC(=O)NCc1ccc(C(F)(F)F)cc1	-14%[44.1 µM]
COc1ccccc1-c1cc2c(nc1OC)nc(CC1CC1)n2C	13µM*
O=C1NCCCCCCN(S(=O)(=O)c2cccs2)[C@H]2CCC[C@@H]12	-17%
Cc1cc(N2C[C@@H](C)[C@@](C)(O)C2)nc(N2CCCCC2)n1	-14%
COc1ccc(C(=O)N2CCC[C@H]2c2nc(-c3ccc(F)cc3)no2)c(OC)c1	i
COCc1cccc(C(=O)N2CC[C@@]3(O)CCN(S(C)(=O)=O)C[C@H]3C2)n1	-4%
CCOc1cccc(-c2noc(-c3nc(CC)no3)n2)c1	i
CC(C(=O)NCc1ccccc1)N1C(=O)COc2ccc(C(=O)COc3ccc(Cl)cc3)cc21 (stereo unspecified)	i
CC1=C[C@@H](CNC(=O)COc2ccccc2)[C@H](C(C)C)C[C@H]1CC(=O)Nc1ccccn1	i
CCOc1cc(=O)n2c(c1C(=O)Nc1cc(Cl)ccc1Cl)CCCC2	-19%
Cc1ccc(CN2CCc3oc(C)c(C(=O)N4CCSCC4)c3C2)cc1	10µM*
COc1ccc(C2=CC(c3ccccc3F)n3ncc(C(=O)Nc4ccc(C)cc4)c3N2)cc1 (stereo unspecified)	7.9µM*
CC(=O)N1CCc2nc(-c3ccccc3)nc(-c3ccc(Cl)cc3)c2C1	-23%
CCOC(=O)N1CCN(Cc2nc3cc(NC(=O)c4cccc(C)c4)ccc3n2C(C)C)CC1	6.3µM*
COCCNC(=O)c1cc(-c2ccc(OC)cc2)nc2c1c(C1CCNC1)nn2C (stereo unspecified)	-28%
SMILES	Pf Dd2 growth
COc1ccc(CC(=O)NC2CCCc3c2[nH]c2ccc(F)cc32)cc1OC (stereo unspecified)	-16%
CCN(C(=O)CSc1nc2ncccc2[nH]1)c1ccc(C(C)C)cc1	-24%
CCCSc1nc2ccccc2c(=O)n1-c1ccccc1OC	-8%
COCCN1CCCCCC(O)c2cc(C(=O)NCC3CC3)ccc21 (stereo unspecified)	i
CN1C(=O)CS(=O)C12CCNCC2 (stereo unspecified)	28%
CCCCNc1nc2c(S(=O)(=O)c3ccc(Cl)cc3)nnn2c2ccsc12	-19%
Cc1nc(-c2ccc(N(C)C)cc2)cc([C@H]2CN3CC[C@H]2C[C@@H]3CNC(=O)C(C)(C)C)n1	7.1µM*
O=C(O)CCC(=O)N1Cc2ccccc2CC2(CCCN2Cc2ccccc2)C1 (stereo unspecified)	-14%
COc1ccc(C2Cn3cnc(C(=O)N4CCC(C(=O)NC(C)C)CC4)c3CO2)cc1 (stereo unspecified)	-19%
Cc1noc(-c2cccc(OC3CN(C(=O)CCCc4ccccc4)C3)c2)n1	i[5.79 µM]
O=C(NCc1ccccc1)c1ccc(CS(=O)(=O)c2c(Cl)cccc2Cl)o1	i
Cc1ccc2nc(-c3cccnc3)c(Nc3ccc(C(C)C)cc3)n2c1	18%
CCOc1ccccc1NC(=O)Cc1csc(COc2cccc(C)c2)n1	11µM*
Cc1nc(-c2cccs2)cc([C@H]2CN3CC[C@H]2C[C@@H]3CNC(=O)c2ccc3c(c2)OCO3)n1	8.9µM*
COc1ccc(-c2cc([C@H]3CN4CC[C@H]3C[C@@H]4CNC(=O)C(C)(C)C)n(C)n2)cc1OC	i
CC(C)CCN1CCC(N2CCN(S(=O)(=O)c3cc(F)cc(F)c3)CC2)C1=O (stereo unspecified)	-3%
Cc1ccsc1[C@@H]1CCN(C(=O)c2ccc(-n3cnnn3)cc2)C[C@H]1O	-8%
COc1ccc(C(C)NC(=O)CN2C(=O)NC3(CCC(C)CC3)C2=O)cc1 (stereo unspecified)	i
CC(=O)Nc1ccc(C2(C(=O)N3CCC(N4CCCCC4)CC3)CCCCC2)cc1	13µM*
O=C(CN1C(=O)NC(c2ccc(Cl)cc2)C2=C1COC2=O)Nc1ccc(Cl)cc1F (stereo unspecified)	-19%
Cc1ccc(-c2cc(O)c3c(c2)CNCCO3)cc1	i
O=C(C1CCC(O)CC1)N1CCCC(CCc2ccccc2C(F)(F)F)C1 (stereo unspecified)	-21%

High-throughput results from PubChem.
